Experimental data: PubChem BioAssay (NCI)
This is part of a sample that, as a whole, favours compounds with a hit. Of some 79,000 tested, about 15% had one in any assay. Rule as the data show it: active = growth inhibition above about 70%; inactive = the rest.

Legend:
[1] = NCI Yeast Anticancer Drug Screen. Data for the rad50 strain (AID 155);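 also: 0% = growth of vehicle-only cultures of the same strain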; conditions: S. cerevisiae rad50 strain growth inhibition; at 50.0 µM; hits give high values
How it was run: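 Vehicle-treated cultures provide the reference for the growth inhibition reported for compound-exposed, repair-deficient yeast.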

[2] = NCI Yeast Anticancer Drug Screen. Data for the mec2-1 strain (AID 157); conditions: S. cerevisiae mec2-1 strain, at 50.0 µM, hits give high values
How it was run: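 Yeast mec2-1 mutant treated with compound. Readout: growth inhibition vs vehicle controls.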

[3] = NCI Yeast Anticancer Drug Screen. Data for the sgs1 mgt1 strain (AID 161);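 also: 0% = growth of cultures given vehicle only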; conditions: S. cerevisiae sgs1 mgt1 strain, at 50.0 µM, hits give high values
How it was run: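 Genetically altered yeast, compound exposure, growth inhibition relative to vehicle.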

[4] = NCI Yeast Anticancer Drug Screen. Data for the cln2 rad14 strain (AID 165);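 also: 0% = growth equal to vehicle treated cultures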; conditions: S. cerevisiae cln2 rad14 strain, at 50.0 µM, hits give high values
How it was run: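 cln2 rad14 yeast strain; compound exposure; growth inhibition read vs vehicle controls.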

[5] = NCI Yeast Anticancer Drug Screen. Data for the bub3 strain (AID 167); conditions: S. cerevisiae bub3 mutant strain, at 50.0 µM, hits give high values
How it was run: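 Mutant yeast screening strain plus compound; vehicle-treated cultures serve as the 0% inhibition reference.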

[6] = NCI Yeast Anticancer Drug Screen. Data for the mlh1 rad18 strain (AID 175); conditions: S. cerevisiae mlh1 rad18 strain growth inhibition; at 50.0 µM; hits give high values
How it was run: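 Yeast w/ defined DNA-repair lesions; compound exposure; growth vs vehicle controls → % inhibition.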

Measured: growth inhibition

C=CC(O)CCCC (stereo unspecified)
inactive: [1] 8.35% | [2] -32.6% | [3] 0.6% | [4] 6.25% | [5] -17.1% | [6] 18.1%

COc1ccc(-c2cc(=O)c3ccc(C)nc3[nH]2)cc1
inactive: [1] -18.9% | [2] -30.8% | [3] -40.4% | [4] -20.7% | [5] -16.1% | [6] -18.8%

Clc1ccc(N=C(Oc2ccc(Cl)cc2)c2ccccc2)cc1
inactive: [1] 4.95% | [2] 7.35% | [3] -4.85% | [4] -12.4% | [5] 0.25% | [6] 3.6%

OCC(O)C1OC(n2cnc3c(=S)nc[nH]c32)C(O)C1O (stereo unspecified)
inactive: [1] 2.85% | [2] -6.75% | [3] -3.8% | [4] -42.8% | [5] -6.5% | [6] -10.6%

Cc1cc(NC(C)C)c(C)cc1NC(C)C
inactive: [1] 49% | [2] 31.9% | [3] 47.1% | [4] 21.8% | [5] 33.5% | [6] 43.8%

CCN(CC)C(=O)c1c(-c2ccccc2)nc(-c2ccccc2)c(C(=O)N(CC)CC)c1Cl
inactive: [1] 42% | [2] 14.6% | [3] 21.6% | [4] 21.6% | [5] 1.05% | [6] 27.8%

COc1c([N+](=O)[O-])ccc(C(OC(C)=O)OC(C)=O)c1OC(C)=O
inactive: [1] 33.9% | [2] 23.1% | [3] 55.8% | [4] 2.35% | [5] 31.9% | [6] 29.4%

C=CCNC(=S)Nc1cc(Cl)ccc1OC
inactive: [1] 6.15% | [2] 8.45% | [3] -2.45% | [4] -5.45% | [5] 1.2% | [6] 7.1%

O=S1(=O)CCNc2ccccc2O1
inactive: [1] -3.15% | [2] -6.4% | [3] -3.55% | [4] -15.2% | [5] 7.2% | [6] 3.15%

CC(C)/C(Cl)=N\OC(NC(=O)P(=O)(c1ccccc1)c1ccccc1)(C(F)(F)F)C(F)(F)F
inactive: [1] 58.5% | [2] 52.2% | [3] 50.8% | [4] 65.5% | [5] 52.4% | [6] 60.9%

CCCCNc1nc(Cl)nc(C(F)(F)F)c1N
inactive: [1] 7.35% | [2] 2.45% | [3] 6.55% | [4] -29.8% | [5] 1.4% | [6] 1.35%

OC1c2ccccc2-c2c(Cl)cc(Cl)cc21 (stereo unspecified)
inactive: [1] 0.25% | [2] 6.1% | [3] 11.2% | [4] -45.9% | [5] 3.95% | [6] 1.95%

C/C(CCN(C)C)=N\OC(=O)c1ccccc1
inactive: [1] -12.2% | [2] -25.9% | [3] -33.2% | [4] -6.65% | [5] -6.95% | [6] -26.9%

CSc1cc(Cl)c(C)cc1S(=O)(=O)n1cc[nH]c1=O
inactive: [1] -2.4% | [2] 1.4% | [3] 3.35% | [4] -0.05% | [5] -3.75% | [6] 17.1%

C1CSCCSCCSCCS1
inactive: [1] -1.15% | [2] -2.55% | [3] -0.85% | [4] -12.4% | [5] -0.4% | [6] -11.9%

C=C(CCl)CCl
inactive: [1] 42.4% | [2] 12.2% | [3] 39.1% | [4] 12.5% | [5] 46.3% | [6] 36.5%

Cn1cnc2c([nH]c(=O)n2C2OC(CO)C(O)C2O)c1=N (stereo unspecified)
inactive: [1] 13.5% | [2] 1.05% | [3] 2% | [4] -35.4% | [5] 3.55% | [6] 9.55%

CC1(C)c2ccccc2C(=O)C12CCC(=O)CC2
inactive: [1] 9.2% | [2] -3.4% | [3] 18.8% | [4] 26.4% | [5] 18.9% | [6] 17.5%

CCOC(=O)C1SC(=Nc2ccc(Cl)c(Cl)c2)N=C1C (stereo unspecified)
inactive: [1] -29.9% | [2] -2.8% | [3] -6.4% | [4] 5.9% | [5] -11.7% | [6] -10.1%

C#CCOC(=O)C(N)CC(N)=O (stereo unspecified)
inactive: [1] -13.8% | [2] -21.9% | [3] -40.6% | [4] -11.8% | [5] -26.6% | [6] -17.2%

O=C(O)c1cc(=O)[nH]c(SCc2ccc(Cl)cc2Cl)n1
inactive: [1] -14.4% | [2] 14.5% | [3] -7.05% | [4] -10.2% | [5] 9.6% | [6] -1.35%
